# Screening results from PubChem BioAssay.
# SMARCA2 activ: SMARCA2 (BRM) function activators, primary screen, cell-based, luminescence, high throughput | AID 652017, 2013 | MG213 cells, MMTV-luciferase reporter, dexamethasone, overnight | actives 1% (n = 370,000) | activation, % at 9.1 µM; in the data active = activation above about 7.8%;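 also: 0% = vehicle wells and 100% = reference activator wells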
# Rtt109 HAT inh: inhibitors of C. albicans Rtt109/Vps75 HAT, primary screen, biochemical, ThioGlo CoA-SH fluorescence, plate reader; Histone acetyltransferase RTT109 (Candida albicans (strain SC5314 / ATCC MYA-2876)), …; purified Rtt109/Vps75, 4 h; inhibition, % at 34.9 µM; actives 0.16% (n = 330,000); AID 540336, 2011;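 active = inhibition of at least 50% in every replicate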
# dFosB act-1: activators of delta FosB homodimer, primary screen, biochemical, fluorescence polarization, TAMRA-CDK5 oligo, single point; AID 493131, 2011; activation, % at 25 µM; Protein FosB (Mus musculus), P13346; actives 0.99% (n = 340,000); purified delta FosB; percent of positive-control signal above neutral wells;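 active = mean activation above about 17%, with every replicate also reaching it, limit read from the data, passing the limit was not always enough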
# Target sequence (P13346 whole entry, looked up): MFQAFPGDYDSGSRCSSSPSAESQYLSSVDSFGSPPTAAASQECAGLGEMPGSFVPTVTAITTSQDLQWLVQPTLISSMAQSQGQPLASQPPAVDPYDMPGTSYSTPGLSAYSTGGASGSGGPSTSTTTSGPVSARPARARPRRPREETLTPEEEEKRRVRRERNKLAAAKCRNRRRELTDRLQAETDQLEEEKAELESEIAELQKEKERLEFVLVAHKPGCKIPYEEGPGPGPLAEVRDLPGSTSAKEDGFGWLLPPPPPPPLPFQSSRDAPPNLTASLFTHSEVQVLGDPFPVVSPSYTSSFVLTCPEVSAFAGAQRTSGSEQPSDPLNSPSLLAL
# esBAF inh: Bmi1 luciferase reporter increase in mESCs, primary screen, esBAF inhibitor project, mouse ES cells, Bmi1 luciferase knock-in, single point; actives 2% (n = 350,000); AID 602393, 2012; reporter increase, % at 12.5 µM; 24 h; 100% = twice the neutral-well signal; in the data active = activation above about 40%;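 also: 0% = median of the plate's neutral control wells and 100% = double that signal; a rise in the Bmi1 reporter signal indicates esBAF inhibition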
# Dyrk1A ADPGlo: rat Dyrk1A kinase inhibitors, primary screen, biochemical, single point, plate reader. Dual specificity tyrosine-phosphorylation-regulated kinase 1A (Rattus norvegicus), Q63470. ADP-Glo luminescence, NFATc1 peptide. inhibition, % at 12.5 µM. actives 0.43% (n = 310,000). AID 504441, 2011; in the data active = inhibition above about 50%;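 also: plate controls were vehicle with enzyme for no effect and no enzyme for full effect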
# CDK5 p35 inh: inhibitors of human CDK5/p35 kinase, primary screen, biochemical, single concentration | AID 488839, 2010 | inhibition, % at 10 µM | Recombinant CDK5/p35, ADP-Glo luminescence, 60 min | actives 0.01% (n = 330,000);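 active = highest replicate inhibition of at least 50% and at least 75% of replicates reaching 50%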;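 also: plate controls were DMSO neutral control for no effect and GW8510 at 10 µM for full effect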
# dFosB act-2: activators of mouse delta FosB DNA binding, confirmation, biochemical, fluorescence polarization, TAMRA-CDK5 oligo, cherry-picked samples; 2,400 tested, under 10 active; shares compounds with dFosB act-1; activation, % at 24.9 µM; purified delta FosB; normalised: neutral wells 0, positive control 100;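 active = highest replicate activation at or above 34% and every replicate reaching that threshold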;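 also: higher polarization means more probe DNA bound by delta FosB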
# Starred values were filed as active, the others as inactive; ? = inconclusive; . = no result given. Compounds with a hit are over-represented: about 3.2% of the library has one in this group of screens.
SMILES,SMARCA2 activ,Rtt109 HAT inh,dFosB act-1,esBAF inh,Dyrk1A ADPGlo,CDK5 p35 inh,dFosB act-2
Cc1ccc(NC(=O)Nc2nc3ccccc3s2)cc1NC(=O)Nc1nc2ccccc2s1,4,-3,32*,29,-2,1,1
O=C(Cc1csc(Nc2nc(=S)[nH]c3ccccc23)n1)NCc1ccc(Cl)cc1,.,-1,-1,-7,7,-2,.
COc1cc(OC)c2nc(C)c3c(c2c1)N(c1ccc(O)cc1)CC3,7,10,47*,-7,-6,0,6
O=C(Nc1cccc(O)c1)c1cc(-c2ccc3c(c2)OCO3)on1,-1,-5,33*,-66,-1,2,0
Cc1ccc(C(=O)COC(=O)CNC(=O)COc2ccccc2C)cc1C,-1,5,4,-6,3,-1,.
CSc1nc2ccc3nc(NC(=O)C4COc5ccccc5O4)sc3c2s1 (centres undefined),-3,0,70*,15,43,1,-1
N#Cc1ccc(-c2ccc(F)cc2)nc1SCC(=O)Nc1sc2c(c1C#N)CCC2,-1,-5,37*,5,0,1,1
CCCNC(=O)Nc1ccc2c(c1)C(=O)N(C)[C@@H]1CC[C@@H](CC(=O)NCCCN(C)C)O[C@@H]1CO2,.,.,.,9,.,.,.
CNC(=O)c1c[nH]c2ccc(S(=O)(=O)Nc3cccc(SC)c3)cc2c1=O,-2,2,19*,2,-1,1,2
CCOc1cc2[nH]c(=O)n(Cc3ccc(C(=O)NCCCN4CCC(C)CC4)cc3)c(=O)c2cc1OCC,-1,23,26*,-2,.,3,4
CN(C)CCN(C(=O)c1ccc(S(=O)(=O)N2CCc3ccccc32)cc1)c1nc2ccc(F)cc2s1,3,32,62*,0,-3,-2,0
Cc1nc2ccc3nc(NC(=O)C4COc5ccccc5O4)sc3c2s1 (centres undefined),-3,-25,?,12,8,-1,.
C=CCn1c(SCc2nc3ccccc3c(=O)[nH]2)nc2scc(C3CC3)c2c1=O,-2,-3,33*,.,-5,0,3
O=C(Nc1ccc(Cl)cc1)Nc1nc(-c2sccc2Br)cs1,0,-5,27*,.,-3,1,3
CCOC(=O)N1CCN(S(=O)(=O)c2ccc(C(=O)Nc3nc4ccc(F)cc4s3)cc2)CC1,-2,-5,57*,.,7,-1,-6
C=CCNc1nc(C(=O)OCC(=O)Nc2ccc(S(N)(=O)=O)cc2)cs1,0,2,-11,-6,6,0,.
C[C@@H]1CN([C@H](C)CO)C(=O)c2cccc(NS(=O)(=O)c3cccs3)c2O[C@H]1CN(C)C(=O)Nc1ccc(F)cc1,.,.,.,-2,.,.,.
Clc1ccc(-c2nnc(-c3ccccc3)c(-c3ccccc3)n2)cc1,-5,0,-1,-4,4,0,.
O=S(=O)(NC1CC1)c1ccc(S(=O)(=O)N2CCN3CCCC3C2)cc1 (centres undefined),2,-4,-2,.,-2,-3,.
CCOc1ccc(CCN2C(=S)N([C@@H](CC(C)C)CN3CCCC3CN3C(=S)NC[C@@H]3Cc3ccccc3)C[C@@H]2CC(C)C)cc1 (some centres undefined),-3,.,.,.,.,.,.
OC(c1cccc(Cl)c1)c1ncc(-c2ccc3ccccc3c2)[nH]1 (centres undefined),4,.,.,26,.,.,.
COc1ccc(C(O)c2ncc(-c3ccccc3OC)[nH]2)cc1 (centres undefined),-1,.,.,0,.,.,.
Cc1ccc2nc(-c3ccc(NC(=O)CSc4nccc(=O)[nH]4)cc3)sc2c1,2,-5,-2,.,-10,0,.
Cc1ccc(Cn2c(=S)[nH]c3ccc(N4CCOCC4)cc3c2=O)o1,2,5,-6,.,-1,-2,.
COc1ccc(CNCCC(c2ccc(F)cc2)c2ccc(OC)cc2)cc1 (centres undefined),0,13,21*,.,2,1,4
SMILES,SMARCA2 activ,Rtt109 HAT inh,dFosB act-1,esBAF inh,Dyrk1A ADPGlo,CDK5 p35 inh,dFosB act-2
O=C(Nc1ccc(-c2nc3ccccc3[nH]2)cc1)c1c(F)c(F)c(F)c(F)c1F,3,7,29*,-4,2,-9,0
COc1ccc(NC(=O)N(C)C[C@@H]2Oc3ccc(N(C)C)cc3C(=O)N([C@@H](C)CO)C[C@@H]2C)cc1,.,.,.,2,.,.,.
S=C(NCc1cccs1)Nc1cccc(Cl)c1,.,3,-2,7,10,-2,.
CC(=O)c1cccc(NC(=O)NCc2ccc3c(c2)OCO3)c1,-1,0,-5,5,0,-1,.
O=C(CCN1CCCCC1)NCC[C@@H]1CC[C@H](NC(=O)Nc2ccc(Cl)cc2)[C@H](CO)O1,.,.,.,2,.,.,.
Cc1cc(Br)cc(C)c1OCC(=O)NNC(=O)CCC(=O)NCc1ccccc1,0,-1,49*,-16,-6,-1,3
CO[C@@H]1CC[C@H]2CCOc3c(C#N)cccc3C(=O)N(C)[C@@H](C)C(=O)N(C)C[C@H]1O2,.,.,.,-5,.,.,.
COc1ccc(C(=O)N2C(=O)c3ccc(N)cc3C2=O)cc1,4,-16,49*,.,-1,0,4
Cc1ccc(/C=N\NC(=O)Cc2noc3ccccc23)cc1,-1,7,22*,12,-4,0,?
CCN(CC)c1ccc2nc3c4ccccc4c(=O)cc-3oc2c1,2,.,.,.,.,.,.
